Reference: PubChem BioAssay AID1159580 (chemical genetic matrix, 2015)
About 2,000 (36%) of roughly 5,500 compounds were called active. About 18% were inconclusive and are not listed. Rule as the data show it: active = normalized growth mostly below about 0.91 (no sharp cut-off); inconclusive = no clear call, values can overlap the other calls; inactive = mostly above about 0.92. Some of the results follow.

Experiment: chemical genetic growth profiling, strain panel (AID 1159580);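 also: tested at 20 µM; growth read once vehicle control cultures reached saturation at 30 °C; 1 = growth at the plate median or of vehicle wells; lower values mean less growth of the strain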
Conditions: growth OD
[1] = S. cerevisiae deletion strains, locus YDL101C, strain DUN1, active compounds read low
[2] = S. cerevisiae deletion strains, locus YHR030C, strain SLT2, active compounds read low

Measured: normalized growth

CCOC(=O)NC(=S)NC12CC3CC(CC(C3)C1)C2
inactive: S. cerevisiae deletion strains, locus YAR019C, strain CDC15, active compounds read low 0.978 | S. cerevisiae deletion strains, locus YBL105C, strain PKC1, active compounds read low 0.983 | S. cerevisiae deletion strains, locus YBR135W, strain CKS1, active compounds read low 0.977 | S. cerevisiae deletion strains, locus YBR136W, strain MEC1, active compounds read low 0.962 | S. cerevisiae deletion strains, locus YBR160W, strain CDC28, active compounds read low 0.984 | S. cerevisiae deletion strains, locus YDL017W, strain CDC7, active compounds read low 0.982 | S. cerevisiae deletion strains, locus YDL028C, strain MPS1, active compounds read low 0.978 | [1] 0.979 | S. cerevisiae deletion strains, locus YDL108W, strain KIN28, active compounds read low 0.957 | S. cerevisiae deletion strains, locus YDL132W, strain cdc53, active compounds read low 0.971 | S. cerevisiae deletion strains, locus YDL214C, strain PRR2, active compounds read low 0.875 | S. cerevisiae deletion strains, locus YDR052C, strain DBF4, active compounds read low 0.993 | S. cerevisiae deletion strains, locus YDR054C, strain cdc34, active compounds read low 0.967 | S. cerevisiae deletion strains, locus YDR226W, strain ADK1, active compounds read low 0.975 | S. cerevisiae deletion strains, locus YDR477W, strain SNF1, active compounds read low 0.894 | S. cerevisiae deletion strains, locus YER123W, strain YCK3, active compounds read low 0.827 | S. cerevisiae deletion strains, locus YER133W, strain GLC7, active compounds read low 0.86 | S. cerevisiae deletion strains, locus YFL009W, strain cdc4, active compounds read low 0.972 | S. cerevisiae deletion strains, locus YFL029C, strain CAK1, active compounds read low 0.974 | S. cerevisiae deletion strains, locus YFR003C, strain YPI1, active compounds read low 0.981 | S. cerevisiae deletion strains, locus YFR019W, strain FAB1, active compounds read low 0.955 | S. cerevisiae deletion strains, locus YFR028C, strain CDC14, active compounds read low 0.97 | S. cerevisiae deletion strains, locus YGR040W, strain KSS1, active compounds read low 0.872 | S. cerevisiae deletion strains, locus YGR052W, strain FMP48, active compounds read low 0.947 | S. cerevisiae deletion strains, locus YGR092W, strain DBF2, active compounds read low 0.787 | [2] 0.897 | S. cerevisiae deletion strains, locus YHR079C, strain IRE1, active compounds read low 0.915 | S. cerevisiae deletion strains, locus YHR082C, strain KSP1, active compounds read low 0.946 | S. cerevisiae deletion strains, locus YHR205W, strain SCH9, active compounds read low 0.965 | S. cerevisiae deletion strains, locus YIL147C, strain SLN1, active compounds read low 0.981 | S. cerevisiae deletion strains, locus YJL095W, strain BCK1, active compounds read low 0.964 | S. cerevisiae deletion strains, locus YJL128C, strain PBS2, active compounds read low 0.953 | S. cerevisiae deletion strains, locus YJL157C, strain FAR1, active compounds read low 0.865 | S. cerevisiae deletion strains, locus YJR016C, strain ILV3, active compounds read low 0.985 | S. cerevisiae deletion strains, locus YJR066W, strain TOR1 (second series), active compounds read low 0.789 | S. cerevisiae deletion strains, locus YJR066W, strain TOR1, active compounds read low 0.903 | S. cerevisiae deletion strains, locus YKL048C, strain ELM1, active compounds read low 0.968 | S. cerevisiae deletion strains, locus YKL067W, strain YNK1, active compounds read low 0.896 | S. cerevisiae deletion strains, locus YKL101W, strain HSL1, active compounds read low 0.923 | S. cerevisiae deletion strains, locus YKL193C, strain SDS22, active compounds read low 0.982 | S. cerevisiae deletion strains, locus YKL203C, strain TOR2, active compounds read low 0.958 | S. cerevisiae deletion strains, locus YLR113W, strain HOG1, active compounds read low 0.926 | S. cerevisiae deletion strains, locus YLR133W, strain CKI1, active compounds read low 0.934 | S. cerevisiae deletion strains, locus YLR403W, strain SFP1, active compounds read low 0.851 | S. cerevisiae deletion strains, locus YML070W, strain DAK1, active compounds read low 0.878 | S. cerevisiae deletion strains, locus YMR001C, strain CDC5, active compounds read low 0.973 | S. cerevisiae deletion strains, locus YMR205C, strain PFK2 (second series), active compounds read low 0.917 | S. cerevisiae deletion strains, locus YMR277W, strain FCP1, active compounds read low 0.977 | S. cerevisiae deletion strains, locus YNL006W, strain LST8, active compounds read low 0.971 | S. cerevisiae deletion strains, locus YNL020C, strain ARK1, active compounds read low 0.901 | S. cerevisiae deletion strains, locus YNL161W, strain CBK1, active compounds read low 0.987 | S. cerevisiae deletion strains, locus YNL183C, strain NPR1, active compounds read low 0.939 | S. cerevisiae deletion strains, locus YNL207W, strain RIO2, active compounds read low 0.97 | S. cerevisiae deletion strains, locus YNL222W, strain SSU72, active compounds read low 0.982 | S. cerevisiae deletion strains, locus YNL307C, strain MCK1 (second series), active compounds read low 0.881 | S. cerevisiae deletion strains, locus YOL078W, strain AVO1, active compounds read low 0.972 | S. cerevisiae deletion strains, locus YOL136C, strain PFK27, active compounds read low 0.898 | S. cerevisiae deletion strains, locus YOR061W, strain CKA2, active compounds read low 0.845 | S. cerevisiae deletion strains, locus YOR119C, strain RIO1, active compounds read low 0.934 | S. cerevisiae deletion strains, locus YOR231W, strain MKK1, active compounds read low 0.926 | S. cerevisiae deletion strains, locus YOR329C, strain SCD5, active compounds read low 0.984 | S. cerevisiae deletion strains, locus YPL031C, strain PHO85, active compounds read low 0.87 | S. cerevisiae deletion strains, locus YPL153C, strain RAD53, active compounds read low 0.863 | S. cerevisiae deletion strains, locus YPL204W, strain HRR25, active compounds read low 0.876 | S. cerevisiae deletion strains, locus YPL209C, strain IPL1, active compounds read low 0.981 | S. cerevisiae deletion strains, locus YPL256C, strain CLN2, active compounds read low 1 | S. cerevisiae deletion strains, locus YPR025C, strain CCL1, active compounds read low 0.982 | S. cerevisiae deletion strains, locus YPR106W, strain ISR1, active compounds read low 0.992 | S. cerevisiae deletion strains, locus YPR111W, strain DBF20, active compounds read low 0.996 | S. cerevisiae deletion strains, strain NNK1, active compounds read low 0.988 | S. cerevisiae deletion strains, strain TSCII, active compounds read low 0.971

CCOC(=O)c1cc(-c2ccc(N)cc2)oc1C
inactive: S. cerevisiae deletion strains, locus YAL013W, strain DEP1, active compounds read low 0.943 | S. cerevisiae deletion strains, locus YBR229C, strain ROT2, active compounds read low 0.95 | [1] 0.927 | S. cerevisiae deletion strains, locus YDL134C, strain PPH21, active compounds read low 0.939 | S. cerevisiae deletion strains, locus YDR150W, strain NUM1, active compounds read low 0.822 | S. cerevisiae deletion strains, locus YGR078C, strain PAC10, active compounds read low 0.942 | S. cerevisiae deletion strains, locus YGR229C, strain SMI1, active compounds read low 0.964 | S. cerevisiae deletion strains, locus YHR087W, strain rtc3, active compounds read low 0.96 | S. cerevisiae deletion strains, locus YJR043C, strain POL32, active compounds read low 0.952 | S. cerevisiae deletion strains, locus YJR075W, strain HOC1, active compounds read low 0.963 | S. cerevisiae deletion strains, locus YLR058C, strain SHM2 (second series), active compounds read low 0.961 | S. cerevisiae deletion strains, locus YMR219W, strain ESC1, active compounds read low 0.959 | S. cerevisiae deletion strains, locus YMR263W, strain SAP30, active compounds read low 0.889 | S. cerevisiae deletion strains, locus YNL322C, strain KRE1, active compounds read low 0.973 | S. cerevisiae strains, strain wild type, active compounds read low 0.923
active: S. cerevisiae deletion strains, locus YCL061C, strain MRC1, active compounds read low 0.891 | S. cerevisiae deletion strains, locus YEL061C, strain CIN8, active compounds read low 0.59 | [2] 0.351 | S. cerevisiae deletion strains, locus YKL190W, strain CNB1, active compounds read low 0.869 | S. cerevisiae deletion strains, locus YLR039C, strain RIC1, active compounds read low 0.414 | S. cerevisiae deletion strains, locus YLR085C, strain ARP6, active compounds read low 0.458 | S. cerevisiae deletion strains, locus YLR262C, strain YPT6, active compounds read low 0.385 | S. cerevisiae deletion strains, locus YML094W, strain GIM5, active compounds read low 0.806 | S. cerevisiae deletion strains, locus YMR307W, strain GAS1, active compounds read low 0.548 | S. cerevisiae deletion strains, locus YNL153C, strain GIM3, active compounds read low 0.66 | S. cerevisiae deletion strains, locus YNL298W, strain CLA4 (second series), active compounds read low 0.783 | S. cerevisiae deletion strains, locus YNR030W, strain Alg12, active compounds read low 0.885 | S. cerevisiae deletion strains, locus YPL055C, strain LGE1, active compounds read low 0.749 | S. cerevisiae deletion strains, locus YPL241C, strain CIN2, active compounds read low 0.483 | S. cerevisiae deletion strains, locus YPR135W, strain CTF4, active compounds read low 0.611
